What all share (assay): glycan array binding signal (z-score within array); higher = stronger binding
Common to all, as to details: glycan notation: IUPAC condensed, linker removed

In assay [1] the target is GlcNAc(b1-3)[GlcNAc(b1-6)]GalNAc. The gist of the method:
(§1)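 The binding signal is a Z-score computed within each array and averaged over linkers. Arrays of the same protein sequence at different concentrations or buffers were also averaged together. Data originate from 3228 arrays in the Consortium for Functional Glycomics database, kept only where the protein sequence was available.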

Assay [2] concerns the target Man(a1-3)[Man(a1-6)]Man(b1-4)GlcNAc(b1-4)GlcNAc. In a few lines: as §1
Assay [3] concerns the target Neu5Ac(a2-3)Gal(b1-3)GalNAc(b1-4)Gal(b1-4)Glc. In a few lines: as §1
For assay [4], the target named is Neu5Ac(a2-3)Gal(b1-3)GalNAc(b1-4)[Neu5Ac(a2-3)]Gal(b1-4)Glc. The gist of the method:
as §1

Assay [5] addresses Neu5Ac(a2-3)Gal(b1-3)GalNAc6S. In a few lines: as §1
The target in assay [6] is Neu5Ac(a2-3)Gal(b1-3)GlcNAc(b1-2)[Neu5Ac(a2-3)Gal(b1-3)GlcNAc(b1-4)]Man(a1-6)[Neu5Ac(a2-3)Gal(b1-3)GlcNAc(b1-2)Man(a1-3)]Man(b1-4)GlcNAc(b1-4)GlcNAc. In a few lines: as §1
For assay [7], the target named is Neu5Ac(a2-3)Gal(b1-4)GlcNAc(b1-2)Man. The gist of the method: as §1
The target of assay [8] is Neu5Ac(a2-3)Gal(b1-4)GlcNAc(b1-3)GalNAc. The gist of the method:
as §1

In assay [9] the target is Neu5Ac(a2-3)Gal(b1-4)GlcNAc(b1-6)[Gal(b1-3)]GalNAc. In a few lines:
as §1

Assay [10] concerns the target Neu5Ac(a2-3)Gal(b1-4)[Fuc(a1-3)]GlcNAc. The gist of the method: as §1
Assay [11] addresses Neu5Ac(a2-6)Gal(b1-4)GlcNAc(b1-2)Man(a1-3)Man(b1-4)GlcNAc(b1-4)GlcNAc. In a few lines: as §1
Assay [12] addresses Neu5Ac(a2-6)Gal(b1-4)GlcNAc(b1-2)Man(a1-3)[GlcNAc(b1-4)][Neu5Ac(a2-6)Gal(b1-4)GlcNAc(b1-2)Man(a1-6)]Man(b1-4)GlcNAc(b1-4)GlcNAc. The gist of the method:
as §1

The target of assay [13] is Neu5Ac(a2-6)Gal(b1-4)GlcNAc(b1-2)Man(a1-3)[Man(a1-6)]Man(b1-4)GlcNAc(b1-4)GlcNAc. In a few lines: as §1
In assay [14] the target is Neu5Ac(a2-6)Gal(b1-4)GlcNAc(b1-3)Gal(b1-4)GlcNAc. In a few lines:
as §1

The target in assay [15] is Neu5Ac9Ac(a2-3)Gal(b1-4)GlcNAc. In a few lines:
as §1

Assay [16] has as its target Neu5Gc(a2-3)Gal(b1-3)GlcNAc. In a few lines: as §1
Assay [17] addresses Neu5Gc(a2-3)Gal(b1-4)[Fuc(a1-3)]GlcNAc. The gist of the method: as §1
A further assay has as its target Fuc(a1-2)Gal. In a few lines: as §1
The next assay concerns the target Fuc(a1-2)Gal(b1-4)Glc6S. In a few lines: as §1
For assay [18], the target named is Fuc(a1-2)[Gal(a1-4)]Gal(b1-4)GlcNAc. The gist of the method: as §1
The target in the next assay is Gal(a1-3)GalNAc. In a few lines:
as §1

The next assay has as its target Gal(b1-3)GalNAc. The gist of the method: as §1
The next assay addresses Gal(b1-4)Glc. In a few lines: as §1
The target of assay [19] is Gal(b1-4)GlcNAc(a1-6)Gal(b1-4)GlcNAc. In a few lines:
as §1

Assay [20] concerns the target Gal(b1-4)GlcNAc(b1-3)Gal(b1-4)Glc. In a few lines: as §1
In a further assay the target is Gal3S(b1-3)GalNAc. The gist of the method: as §1
The target in the next assay is Gal3S6S(b1-4)GlcNAc6S. The gist of the method:
as §1

In assay [21] the target is GlcNAc(b1-2)Man(a1-3)[GlcNAc(b1-2)Man(a1-6)]Man(b1-4)GlcNAc(b1-4)GlcNAc. In a few lines:
as §1

The target in assay [22] is GlcNAc(b1-4)GlcNAc(b1-4)GlcNAc(b1-4)GlcNAc(b1-4)GlcNAc(b1-4)GlcNAc. In a few lines:
as §1

The target of a further assay is Kdn(a2-3)Gal(b1-4)GlcNAc. The gist of the method: as §1
Assay [23] concerns the target Man(a1-3)[Man(a1-6)]Man(a1-6)[Man(a1-3)]Man(b1-4)GlcNAc(b1-4)GlcNAc. In a few lines:
as §1

In assay [24] the target is Neu5Ac(a2-3)Gal(b1-3)[Fuc(a1-4)]GlcNAc. In a few lines: as §1
For assay [25], the target named is Neu5Ac(a2-3)Gal(b1-3)[Fuc(a1-4)]GlcNAc(b1-3)Gal(b1-4)[Fuc(a1-3)]GlcNAc. In a few lines: as §1
Assay [26] deals with Neu5Ac(a2-3)Gal(b1-3)[Neu5Ac(a2-6)]GalNAc. In a few lines: as §1
In assay [27] the target is Neu5Ac(a2-3)Gal(b1-4)GlcNAc(b1-3)Gal(b1-3)GlcNAc. The gist of the method:
as §1

Assay [28] concerns the target Neu5Ac(a2-3)Gal(b1-4)[Fuc(a1-3)]GlcNAc(b1-6)[Gal(b1-3)]GalNAc. In a few lines:
as §1

The target of assay [29] is Neu5Ac(a2-3)Gal(b1-4)[Fuc(a1-3)]GlcNAc6S. In a few lines:
as §1

Assay [30] addresses Neu5Ac(a2-3)[Neu5Ac(a2-6)]GalNAc. The gist of the method: as §1
Assay [31] addresses Neu5Ac(a2-6)GalNAc(b1-4)GlcNAc. The gist of the method:
as §1

Assay [32] concerns the target Neu5Gc(a2-3)Gal(b1-3)[Fuc(a1-4)]GlcNAc. In a few lines:
as §1

This excerpt belongs to a sample that is enriched for the strongest signals.

B1: Cp ZmpB (Clostridium perfringens), Q0TR08 (protein)
chain: MNKRKIAAIILATMITNLSATTIDVLAQELNTKNNSKVEVSHDDESHQARVSKFDLYNSDKLDAYNQEFQVSRSNIKSINNNGGKYNSSTIDKAIDGNLETHWETGKPNDANFTNEVVVTFNEITNIDRIVYSARRDSARGKGFAKEFEIYASLKDEGDDFNLVSSGEYTESTRDLVEIKFNPTDFKRLKFKFKKADQNWASAAEFMFYKEDKLNEKFNGLFTDSSMNKVSEEFNTLEKLNAFENELKDHPIYDLYKEGLNNARAILTETSENPTKATLGQITYNLNDDYNNQYRMPYKNIKAIKNNGRHYAAQNIEKAIDNDVNTYWETGTLNSSSFNNEVEVEFNDLVTLDRIVYGSRQSDLKGFAEEVYIYASRTSKGDTYKLVATGAHEATKGLVEAKFEPTEFKRVKFKFKKSKQNSATLNELMFYKPDEVYSSIPKLFTDGTMSELSEEFNSLEKINAFKEKAKNHPLYNDFNETIELAESLISNPRKEDVLELEMRGDSISEAKKRKVWNFQDWQITGLSARAGDKITVYVDVAEGDPTPTLLYKQSLTQHGGATSFQLKPGKNEITIPEINYESNGIPKDVIQGGDLFFTNYKSDSQKRAPKVRIEGASKYPVFILGKSDENEVMKELEAYVEKIKAEPKTTPNIFAVSSNKSLEFVQATYALDWYKKNNKTPKYTAEQWDQYIADAMGFWGFDNSKDVNSDFNFRIMPMVKNLSGGAFMNAGNGVIGIRPGNQDAILAANKGWGVAHELGHNFDTGGRTIVEVTNNMMPLFFESKYKTKTRITDQNIWENNTYPKVGLDDYSNNELYNKADSTHLAQLAPLWQLYLYDNTFYGKFERQFRERDFGNKNREDIYKSWVVAASDAMELDLTEFFARHGIRVDDKVKEDLAKYPKPDKKIYYLNDLAMNYKGDGFTENAKVSVSTSGSNGNIKLSFSVDDENKDNILGYEIRRDGKYVGFTSNDSFVDTKSNLDEDGVYVVTPYDRKLNTLNPIEVNALQPTLSVNPVITLALGEEFNEEEYIVAKDIKGNSLSESVKVKSSNVNTSKVGEYEVLYSLEDSKGNEYTKTSKVNVVSRKEYMSDLTPKQSSNGWGTVRKDKSISGGVIGLTRDGDFVDYNKGLGLHSNAEYVYDLEGKDYDYFESYVGVDKAMSSRPASSVIFKVLVDGEEKFNSGVMRSTTPQKYVKVDVKNAKELKLIVNDAGDGDSSDHASFGDAKLATLSSKPIIKGENLAYSMDEKVDLMKGITATDIEDGNITSKVQIKSSDFVEGKSGIFTVVYSVTDSDGLTSECSRTIAVTDKETQLSDLNWKSATIGSGSVRKDRAVSGNQIRLLNEDNSVETFAKGIGTHSYSEIVYNSEGYDIFDTWVGIDRHVADKKVSSVKFKVYVDGELKAETDVMRIDTPKKRLVVDVRNSKEIKLVVDVADNGNNWDHADWADAKFRNLAEYDASELNKAIEEAKKLDLNNYTEESSEALKNAISKGEEALLSKDKETINSALEELNKEMNSLVKVDLNAVINIPDKYLLKSIQNQLNKTGDITLGDMYSLTTLTLSGVEDLTGLENAKNLETLNMDYNEVKDLRPLSKLKKLNTLNAQEQFIAAGELKPSNGKVIGDSKVYNREGKNVAKTIRVVDKNGNTILEQDAKDEFTINTKDLSSGLYGVHVLFEDEGFSGVMFYLFNV
On to B1, for which the “glycan array binding signal (z-score)” value is -0.207 in assay [1]; -0.046 in [2]; 0.164 in assay [3]; 1.03 in [4]; -0.457 in [5]; 0.01 in assay [6]. The “glycan array binding signal (z-score)” value in [7] is 0.151; in [8] it was -0.142; in assay [9], 1.22; in assay [10] it was 0.096; in assay [11] it was -0.151; in [12], -0.267. The “glycan array binding signal (z-score)” value is -0.365 in [13]; 1.03 in assay [14]; 1.71 in assay [15]; -0.326 in assay [16]; 2.05 in [17].

B2: P-Selectin (Homo sapiens), P16109 (protein)
chain: MANCQIAILYQRFQRVVFGISQLLCFSALISELTNQKEVAAWTYHYSTKAYSWNISRKYCQNRYTDLVAIQNKNEIDYLNKVLPYYSSYYWIGIRKNNKTWTWVGTKKALTNEAENWADNEPNNKRNNEDCVEIYIKSPSAPGKWNDEHCLKKKHALCYTASCQDMSCSKQGECLETIGNYTCSCYPGFYGPECEYVRECGELELPQHVLMNCSHPLGNFSFNSQCSFHCTDGYQVNGPSKLECLASGIWTNKPPQCLAAQCPPLKIPERGNMTCLHSAKAFQHQSSCSFSCEEGFALVGPEVVQCTASGVWTAPAPVCKAVQCQHLEAPSEGTMDCVHPLTAFAYGSSCKFECQPGYRVRGLDMLRCIDSGHWSAPLPTCEAISCEPLESPVHGSMDCSPSLRAFQYDTNCSFRCAEGFMLRGADIVRCDNLGQWTAPAPVCQALQCQDLPVPNEARVNCSHPFGAFRYQSVCSFTCNEGLLLVGASVLQCLATGNWNSVPPECQAIPCTPLLSPQNGTMTCVQPLGSSSYKSTCQFICDEGYSLSGPERLDCTRSGRWTDSPPMCEAIKCPELFAPEQGSLDCSDTRGEFNVGSTCHFSCDNGFKLEGPNNVECTTSGRWSATPPTCKGIASLPTPGLQCPALTTPGQGTMYCRHHPGTFGFNTTCYFGCNAGFTLIGDSTLSCRPSGQWTAVTPACRAVKCSELHVNKPIAMNCSNLWGNFSYGSICSFHCLEGQLLNGSAQTACQENGHWSTTVPTCQAGPLTIQEASTSITAYKSEGESAEFSFPLNLGEESLQGELRWKAEKAPSSQSWITFSLKNQKVSVQKSTSNPKFQLSETLPLTLQIPQVSLQFAGSGNLTLTLDRGILYQEVNLVVMKVTQPDSNTLTCEVMGPTSPKMRLILKQENQEARVSRQEKVIQVQAPEAGVWQCLLSEGEEVKMDSKIQVLSKGLNSGGGSGGGTGGGDLAPQMLRELQETNAALQDVRELLRQQVKEITFLKNTVMECDACGLDRNLPPLAPLGPHPETLVKVKDAEDQLGARVGYIELDLNSGKILESFRPEERFPMMSTFKVLLCGAVLSRIDAGQEQLGRRIHYSQNDLVEYSPVTEKHLTDGMTVRELCSAAITMSDNTAANLLLTTIGGPKELTAFLHNMGDHVTRLDRWEPELNEAIPNDERDTTMPVAMATTLRKLLTGELLTLASRQQLIDWMEADKVAGPLLRSALPAGWFIADKSGAGERGSRGIIAALGPDGKPSRIVVIYTTGSQATMDERNRQIAEIGASLIKHWGPDYKDHDGDYKDHDIDYKDDDDKGPHHHHHH
For the molecule B2, the “glycan array binding signal (z-score)” value with Fuc(a1-2)Gal is -0.092; with Fuc(a1-2)Gal(b1-4)Glc6S, -0.268; in assay [18] it was -0.151; with Gal(a1-3)GalNAc, -0.071; with Gal(b1-3)GalNAc it was -0.218; with Gal(b1-4)Glc, -0.174. For the same molecule, the “glycan array binding signal (z-score)” value in [19] was -0.301; in assay [20], -0.219; in the assay with Gal3S(b1-3)GalNAc it was -0.113; in the assay with Gal3S6S(b1-4)GlcNAc6S, 4.08; in assay [21] it was -0.237; in [1], -0.329. For the same molecule, the “glycan array binding signal (z-score)” value was -0.163 in [22]; -0.191 in the assay with Kdn(a2-3)Gal(b1-4)GlcNAc; -0.052 in assay [23]; 0.332 in [2]; 0.282 in assay [5]; 6.36 in [24]. Also, the “glycan array binding signal (z-score)” value in assay [25] was 3.52; in assay [26], 0.025; in assay [27] it was -0.141; in assay [28], 0.071; in assay [29] it was 9.93; in assay [30], -0.109. Moreover, the “glycan array binding signal (z-score)” value is -0.322 in assay [31] and 4.38 in assay [32].

For the origin of these results see the supplement of paper PMC8728848.
